Test results published in PubChem BioAssay AID429 (Emory University Molecular Libraries Screening Center, 2006).
About 220 (0.34%) of roughly 64,000 compounds were called active.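 Rule for the calls: active = inhibition above 50%; inactive = the rest.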 This excerpt belongs to a sample that is enriched for actives.

Biological target: Heat shock protein HSP 90-alpha (Homo sapiens) (UniProt P07900)
Experiment: tumor Hsp90 inhibitors, primary screen, cell lysate, fluorescence polarization, NCI-N417 lysate (AID 429);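 note: 0% = tracer plus lysate wells and 100% = tracer alone without lysate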
Details: NCI-N417 lysate Hsp90, Cy3B-geldanamycin FP displacement; at 30 µM; hits give high values

Structure (SMILES)	inhibition
CCCC(=O)N1CCc2[nH]c3ccccc3c2C1	-3.78% (inactive)
CC1CCN(Cc2nc3c(c(=O)n(C)c(=O)n3C)n2Cc2cccc3ccccc23)CC1	-1.11% (inactive)
CCNc1nc(N)nc(Oc2ccc(OCC)nn2)n1	-5.57% (inactive)
O=S(=O)(NCC1CCCO1)c1ccc2ccccc2c1 (centres undefined)	-3.52% (inactive)
O=C(O)CSC(NC(=O)c1cccnc1)(C(F)(F)F)C(F)(F)F	-0.65% (inactive)
COc1ccc(-c2nnn(Cc3nc(N)nc(N4CCCCC4)n3)n2)cc1	2.3% (inactive)
Cc1cccn2c(=O)c3cc(C(=O)N4COCC4(C)C)n(C)c3nc12	0.48% (inactive)
CC(=O)c1ccc(-n2nnnc2SCC(=O)N2CCN(C(=O)c3ccco3)CC2)cc1	-0.68% (inactive)
O=C(c1ccco1)N1CCN(C(=O)C2CC(c3ccc(Cl)c(Cl)c3)=NO2)CC1 (centres undefined)	-2.91% (inactive)
Cc1cc2c(cc1C)NC(c1ccccn1)C1=C(CC(C)(C)CC1=O)N2 (centres undefined)	0.74% (inactive)
Cc1cc(C)nc(SCc2nnc(SCC(=O)OC3CCCCC3)o2)n1	-0.1% (inactive)
COc1ccc(-c2nc(CS(=O)CC(=O)NCc3ccccn3)c(C)o2)cc1 (centres undefined)	71.4% (active)
O=c1nc2s/c(=C\c3ccco3)c(=O)n2nc1Cc1ccccc1	-6.3% (inactive)
O=c1c(F)cn(C2CCCO2)c(=O)n1Cc1ccccc1Cl (centres undefined)	-6.6% (inactive)
CCCn1cc(SCC(N)=O)c2ccccc21	-4.04% (inactive)
Cc1c(C(=O)OCC(=O)N(CCC#N)c2ccccc2)oc2c1ccc1ccccc12	0.74% (inactive)
Nn1c(SCC(=O)NC(=O)NC2CCCC2)nnc1-c1ccccc1F	-5.58% (inactive)
COc1cccc(Nc2ncccc2C(=O)O)c1	1.09% (inactive)
Cc1ccc(C)c(NS(=O)(=O)c2cc(Br)cnc2N)c1	0.39% (inactive)
COc1cc(N=C2C=CC(=O)C=C2)c2ncccc2c1	3.25% (inactive)

Structure (SMILES)	inhibition
O=C(Nn1cnc2ccccc2c1=O)c1ccc(F)cc1Cl	-2.64% (inactive)
CCCCSc1nnc(-c2ccc(NC(=O)CC)cc2)n1C	-0.77% (inactive)
CCCCCC(O)c1cccc(OCc2ccc3ccccc3n2)c1 (centres undefined)	5.96% (inactive)
CCC/C(O)=C1\C(=O)CC(C)(C)CC1=Nc1ccccc1OC	-4.54% (inactive)
CC(c1cccnc1)N(CCN(C)C)C(=O)Nc1ccc(Cl)c(Cl)c1 (centres undefined)	-1.45% (inactive)
COc1cccc(NC(=O)C(C)Oc2ccccc2)c1 (centres undefined)	86.4% (active)
Cc1ccc(C(=O)O)cc1S(=O)(=O)NCC1CCCO1 (centres undefined)	77.4% (active)
O=C(NCCN1CCOCC1)c1c(F)c(F)c(F)c(F)c1F	-0.16% (inactive)
CC(C)n1c(NCc2c[nH]c3ccccc23)nc2ccccc21	1.28% (inactive)
CC(=O)Oc1cccc(N2C(=O)CC(Nc3ccc(N4CCOCC4)cc3)C2=O)c1 (centres undefined)	10.2% (inactive)
COc1ccccc1OCCOc1ccc(/C=N/n2cnnc2)cc1	-1.96% (inactive)
C=CCNc1ncnc2ccc(Br)cc12	-2.85% (inactive)
O=C(Nc1ccn(Cc2ccc(F)cc2)n1)c1ccncc1	-2.29% (inactive)
O=C(CCCCn1c(=O)[nH]c2ccccc2c1=O)NCc1ccc2c(c1)OCO2	-3.39% (inactive)
COc1cc(NS(=O)(=O)c2cccc3nsnc23)c2ncccc2c1	0.42% (inactive)
CC(C)C[C@H](NC(=O)[C@H](O)[C@H](N)Cc1ccccc1)C(=O)O	-2.1% (inactive)
CC[C@@H]1Cc2cc(O)ccc2C2=C1c1ccc(O)cc1C[C@H]2CC	14.4% (inactive)
COc1ccc(Cl)cc1S(=O)(=O)Nc1cccc(C(=O)O)c1	-0.7% (inactive)
O=C(NCCc1ccc(Cl)cc1)C1CC(=O)N(C2CCCCC2)C1 (centres undefined)	-0.35% (inactive)
CSCCC(Nc1nc2ccccc2s1)C(=O)O (centres undefined)	2.67% (inactive)

Structure (SMILES)	inhibition
Cc1noc(C)c1S(=O)(=O)N(CC(=O)Nc1ccc2c(c1)OCCO2)c1ccc(C(C)C)cc1	-1.54% (inactive)
C=C(C)c1cccc(C(C)(C)NC(=O)N2CCN(c3ncccn3)CC2)c1	1.26% (inactive)
COC(=O)Cc1csc(Nc2c(C)n(C)n(-c3ccccc3)c2=O)n1	-1.47% (inactive)
COC(=O)c1cc(S(=O)(=O)NC2CCN(Cc3ccccc3)CC2)cn1C	-0.68% (inactive)
COc1cc(C(=O)Nc2oc(-c3ccccc3)c(-c3ccccc3)c2C#N)cc(OC)c1OC	1.74% (inactive)
CS(=O)(=O)N1CCCC(C(=O)N2CCOCC2)C1 (centres undefined)	-0.69% (inactive)
CC1CC2C3CCC4=CC(=O)C=C[C@]4(C)[C@@]3(F)[C@@H](O)C[C@]2(C)[C@@]1(O)C(=O)CO (some centres undefined)	0.93% (inactive)
CC(C)(Oc1ccc(C2CC2(Cl)Cl)cc1)C(=O)O (centres undefined)	1.49% (inactive)
CSCC[C@H](NC(=O)NCCc1ccc(F)cc1)C(=O)O	-0.8% (inactive)
CCCC(C(=O)NCc1ccco1)N(C(=O)CNS(=O)(=O)c1ccccc1)C1CCCC1 (centres undefined)	-1.3% (inactive)
COc1cc(NCCCC#N)c2ncccc2c1	-2.3% (inactive)
Cc1ccc(C)c(NC(=O)C2CC(=O)N(C(C)C)C2)c1 (centres undefined)	-3.18% (inactive)
COc1ccccc1NC1=NC(c2ccc(Cl)cc2)N=C(N)N1 (centres undefined)	1.36% (inactive)
CCOC(=O)Nc1ccc2c(c1)N(C(=O)CN1CCN3CCCC3C1)c1ccccc1CC2 (centres undefined)	-6.22% (inactive)
CN(c1ccc(C(=O)NCCC2=CCCCC2)cc1)S(C)(=O)=O	-2.17% (inactive)
Cc1nn(-c2ccccc2)c(C)c1C(=O)OCC(=O)NC(=O)NC1CCCCC1	-2.89% (inactive)
Cc1ccnc(N2C(=O)c3ccccc3C2Nc2ccc3c(c2)OCCO3)c1 (centres undefined)	1.75% (inactive)
CCOC(=O)CSC1=C(C#N)C(c2sccc2C)CC(=O)N1 (centres undefined)	-2.64% (inactive)
CCN(CC)S(=O)(=O)c1ccc(C(=O)Nc2cc(Br)cc3cccnc23)cc1	1.06% (inactive)
